Screening results (PubChem BioAssay)
S2 tox = reduces viability in counter-screen for ATXN expression inhibitors | S2 cells (HEK-293 line with an ATXN2-luciferase reporter) viability, CellTiter-Fluor protease fluorescence, 24 h | Potency, µM (top dose mostly 56.7 µM), most hits filed as cytotoxic | hit rate 0.49% among 400,000 | AID 651635; also: nearly all actives have a fitted effect of over 40% in size
RORgamma inh = blocks mouse ROR gamma transcriptional activity | Potency, µM (top dose mostly 53.6 µM), usual class: inhibitors | P51450 | hit rate 5.4% among 310,000 | Drosophila S2 Gal4-RORgamma UAS-luciferase reporter, 20 h; also: nearly all actives have a fitted effect of over 60% in size
Target sequence (P51450 whole entry, looked up, the tested form may be a part): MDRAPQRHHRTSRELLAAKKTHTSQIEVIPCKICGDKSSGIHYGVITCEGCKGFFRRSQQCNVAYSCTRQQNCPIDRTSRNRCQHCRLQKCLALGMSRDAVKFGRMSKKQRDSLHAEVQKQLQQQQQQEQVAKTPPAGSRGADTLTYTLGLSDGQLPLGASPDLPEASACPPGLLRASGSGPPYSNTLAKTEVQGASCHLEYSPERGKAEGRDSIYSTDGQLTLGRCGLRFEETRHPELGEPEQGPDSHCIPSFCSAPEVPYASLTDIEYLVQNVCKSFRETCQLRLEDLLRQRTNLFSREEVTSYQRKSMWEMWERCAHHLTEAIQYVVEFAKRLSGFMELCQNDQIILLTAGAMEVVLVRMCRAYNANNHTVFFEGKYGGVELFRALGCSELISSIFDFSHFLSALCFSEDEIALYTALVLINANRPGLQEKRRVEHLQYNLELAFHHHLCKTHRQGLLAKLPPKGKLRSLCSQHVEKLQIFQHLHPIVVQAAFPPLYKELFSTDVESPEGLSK
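In this cell-based reporter format, copper sulfate (700 uM final) drives Gal4–ROR gamma fusion expression from a metallothionein promoter in Drosophila Schneider cells; compounds preincubated 1 hr, reporter read after 20 hr at ambient temperature.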
HepG2 tox = counter-screen for TGF-b inhibitors: cytotoxicity in HepG2 cells | HepG2 CAGA-GFP viability, ATP luminescence, 18 h | Potency, µM (top dose mostly 46.1 µM), hits mostly cytotoxic | hit rate 0.76% among 410,000 | AID 588856
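CellTiter-Glo luminescence gave cytotoxicity after 18 hours at 37 degrees C. The cells were HepG2 CAGA-GFP in 1% FBS DMEM, stimulated with 500 pg/mL TGF-beta after compound addition. %Activity was normalised to no-cell wells (complete cell-killing) and DMSO (no toxicity), and curves were fitted and classified.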
VP16 counter = counter-screen for ROR gamma inhibitors: Gal4-VP16 reporter | Drosophila S2 Gal4-VP16 UAS-luciferase, luminescence, 20 h | Potency, µM (top dose mostly 53.6 µM), usual class: inhibitors | hit rate 3.5% among 310,000 | AID 2546;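 also: Gal4-VP16 expression switched on by copper sulfate through the metallothionein promoter; nearly all actives have a fitted effect of over 50% in size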
TGFb inhibitor = blocks TGF-b signaling. HepG2 CAGA-GFP TGF-b/SMAD3 reporter, GFP fluorescence, 18 h; TGF-beta stimulated, 500 pg/mL final. Potency, µM (highest dose often 46.1 µM), actives largely listed as inhibitors. hit rate 1.2% among 410,000; also: nearly all actives have a fitted effect of over 65% in size
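First, reporter cells (HEPG2 CAGA-GFP) rested 2 h at 37 degrees C. Next, compounds were pinned in and TGF-beta added to 500 pg/mL final. After 18 h, GFP was imaged per cell and summed per well.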
ATXN2 expr inh = inhibitors of ATXN2 expression; HEK-293 ATXN2-luciferase reporter, luminescence, 24 h; Potency, µM (highest dose often 57 µM), actives largely listed as inhibitors; hit rate 0.72% among 360,000; AID 1745845; also: nearly all actives have a fitted effect of over 55% in size
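qHTS (up to 57 uM final) was run with 24 h compound exposure of reporter cells at 37 °C. Each well was multiplexed: SteadyGlo luminescence measured ATXN2-luciferase expression after a fluorogenic Gly-Phe-AFC viability readout (25 uM final).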
Hits are given with their value; . = inactive; ? = inconclusive; / = not tested or not shown; [ ] = dose if it differs, or a comment. Shown are actives, neighbours in structure and some others; about 6.3% of the full set was active somewhere. Calls follow the shape of the dose curve; as a rule, active = well fitted curve in the direction sought with a large enough effect; inconclusive = small, poorly fitted or top-dose-only effect, or another doubt; inactive = no such curve, though single readings can be large; an effect the other way counts as inactive or inconclusive.

SMILES	S2 tox	RORgamma inh	HepG2 tox	VP16 counter	TGFb inhibitor	ATXN2 expr inh
C=CCOc1ccc(C(=O)/C=C2/C(=O)Nc3ccccc32)cc1	.	?	.	.	.	.
Clc1ccc(-c2nnc(NC3=NCCCCC3)o2)cc1	.	6.31µM	.	8.91µM	.	?
CN(C)S(=O)(=O)c1cccc(-c2csc(=Nc3ccccc3)n2CCCN2CCOCC2)c1	.	.	.	.	.	.
CCOc1ccc(CCNC(=O)C2CCN(C(=O)c3cc4sccc4n3CC)CC2)cc1OCC	/	/	.	/	?	/
Cc1nnc(NC(=O)c2nc(S(=O)(=O)Cc3ccccc3C)ncc2Cl)s1	?	3.55µM	.	0.708µM	?	?
COc1cc(C(C)=O)ccc1OCCCN1CCC(Cc2ccccc2)CC1	?	/	.	/	.	.
COc1ccc(C(=O)OCC(=O)NC2CCCCCCC2)cc1OC	.	/	.	/	.	.
O=C(Cn1cnc([N+](=O)[O-])n1)N/N=C/c1ccccc1O	.	7.08µM	.	?	.	.
Cc1cc(C)c(Cn2c(C(O)c3ccccc3)nc3ccccc32)c(C)c1 (configuration not stated)	?	/	.	/	16µM	?
O=c1c2ccccc2[nH]c(=S)n1C1CCCCC1	.	0.891µM	.	2.82µM	.	.
Cc1ccc2c(=O)cc(C(=O)Nc3ccc(S(=O)(=O)Nc4onc(C)c4C)cc3)oc2c1C	.	/	.	/	.	.
CC(=O)c1cccc(NC(=O)CCS(=O)(=O)c2ccc(Br)s2)c1	.	.	.	.	.	.
Cc1ccc(Nc2nc(NCc3ccco3)nc3nccnc23)cc1C	/	/	.	/	.	/
COc1ccc(NC(=S)N(CCN2CCOCC2)Cc2ccccc2F)cc1	.	?	.	.	.	.
NC(=O)c1c(NC(NC(=O)c2ccco2)C(=O)c2ccc(Cl)cc2)sc2c1CCCC2 (configuration not stated)	.	.	.	.	16µM	.
NC(=O)c1ncn([C@@H]2O[C@H](CO)[C@@H](O)[C@@H]2O)c1O	/	/	/	/	/	.
CC[C@H]1C(c2cccc(Cl)c2)=NN(c2ccccc2)[C@@H]1CO	/	?	/	32µM	/	/
CCCCn1cnc2c(c(-c3ccccc3)c(-c3ccccc3)n2Cc2ccco2)c1=N	?	.	.	.	.	.
O=c1cc(C(F)(F)F)nc(SC/C=C/c2ccccc2)[nH]1	.	.	.	.	14µM	/
Nc1nc(Cl)nc2c1ncn2C1CC(O)C(CO)O1 (configuration not stated)	.	/	.	/	?	1.8µM
c1ccc(-c2nc3cc4ccccc4cc3[nH]2)nc1	.	2.8µM	8.9µM	3.2µM	.	.
CC(=O)Nc1cc(-c2ccccc2)ccc1O	?	.	.	?	.	.
O=C(NC(=S)Nc1ccc(F)cc1)c1ccc2c(c1)OCCO2	.	7.08µM	.	?	.	.
CC1=CC23C(=O)C(C=C(CO)[C@@H](O)[C@]2(O)[C@H]1O)[C@H]1[C@@H](C[C@H]3C)C1(C)C (some centres not stated)	/	.	/	.	/	/
Cc1ccc(-c2csc(=Nc3ccccc3)n2Cc2ccc3c(c2)OCO3)cc1C	.	/	.	/	.	.
SMILES	S2 tox	RORgamma inh	HepG2 tox	VP16 counter	TGFb inhibitor	ATXN2 expr inh
O=C(N/N=C/C=C/c1ccccc1[N+](=O)[O-])c1cc(-c2ccccc2)n[nH]1	.	7.08µM	.	14.1µM	.	.
Cc1ccc(S(=O)(=O)NN=CC=CC=NNS(=O)(=O)c2ccc(C)cc2)cc1	.	/	.	/	.	/
COc1cc(NS(=O)(=O)c2cc3c(cc2C)N(C)CCO3)cc(OC)c1OC	/	/	.	/	.	/
COc1ccc2cc(C(=O)NCc3ccco3)c(=Nc3ccc(C(=O)O)cc3)oc2c1	.	1.12µM	.	2.82µM	.	.
O=C(NC(=S)Nc1cccc(C(F)(F)F)c1)c1ccc2nonc2c1	.	3.2µM	.	10µM	?	.
CCC(C)N(CCNC(=O)c1ccc2c(c1)NC(=O)c1ccccc1S2)C1CCCCC1 (configuration not stated)	?	.	11µM	.	?	?
Cc1ccc(C(=O)Nc2ccsc2C(=O)O)cc1	.	11µM	.	?	.	/
CCn1c(-c2csc(-c3ccccc3)n2)n[nH]c1=S	.	2.5µM	.	6.3µM	.	.
S=c1nc(C23CC4CC(CC(C4)C2)C3)[nH][nH]1	.	.	.	.	.	.
CC(=Cc1ccccc1)C=C1SC(=S)N(CC(=O)O)C1=O	/	/	/	/	/	.
COC(=O)c1ccc2nc(Nc3nc4ccc(F)cc4s3)sc2c1	.	0.14µM	.	3.5µM	18µM	?
COCCN1C(=O)C(CC(=O)Nc2ccc(C(C)=O)cc2)SC1=Nc1ccccc1 (configuration not stated)	.	.[10 µM]	.	.	.	.
C[C@H](CO)N1C[C@H](C)[C@@H](CN(C)S(=O)(=O)c2ccc(-c3ccccc3)cc2)OCc2cn(nn2)CCCC1=O	/	/	.	/	.	.
C=CC[C@@H](CC(=O)N[C@H](CO)Cc1ccccc1)C(=O)N[C@H](COC(=O)[C@H](CC=C)CC(=O)OC(C)(C)C)Cc1c[nH]c2ccccc12	28µM	/	.	/	16µM	?
CC1=NN(c2ccc([N+](=O)[O-])cc2)C(=O)/C1=C\N(C)C	.	.	4.47µM	?	.	.
COc1cccc(C(C)(O)c2nc(-c3cc(F)cc(F)c3)cs2)c1 (configuration not stated)	.	/	.	/	?	.
Cn1c(=O)c2c(nc(Cl)n2CC(=O)NC2(C#N)CCCCC2)n(C)c1=O	.	/	.	/	.	.
COc1ccc(Cl)cc1NC(=O)CC1S/C(=N/N=C2CCCCCC2)NC1=O (configuration not stated)	.	3.5µM	.	5µM	.	?
CC(C(=O)N(C)C1CCS(=O)(=O)C1)N1C(=O)/C(=C/c2ccc(F)cc2)SC1=S (configuration not stated)	.	.	.	16µM	?	.
COc1ccc(-c2n[nH]c(=S)n2Cc2ccccc2)cc1OC	.	11.2µM	.	?	.	.
CCCCN(CCCC)S(=O)(=O)c1ccc(C(=O)Nc2nnc(CSC)o2)cc1	.	0.32µM	.	0.89µM	?	?
CC(=O)c1ccc(Nc2nc(N3CCOCC3)nc(N3CCOCC3)n2)cc1	.	?	.	.	.	.
CC(C)C(=O)Nc1ncc(Cc2ccccc2Cl)s1	?	?	.	.	.	.
COc1ccc(C/C(C)=N/NC(=S)Nc2ccc(C)c(C)c2)cc1	.	?	.	10µM	.	.
Cn1cccc1/C=N/NC(=O)Cc1cccc2ccccc12	.	?	.	14µM	.	.[11.3 µM]
Cc1cc(C)c(NC(=O)CSc2nnc(Cc3cccn3C)n2-c2ccc(F)cc2)c(C)c1	.	.	.	.	.	.
O=C(COc1ccccc1C(=O)Nc1ccccc1)Nc1cccc(Br)c1	/	/	.	/	.	/
